# Source: PMC4336329 (PLoS ONE, 2015)
# Among all 310,000 compounds or so, about 2,200 (0.71%) showed an effect of 50% or more. Effects have a minus sign here. The list comes from a sample in which strong results are over-represented; it also holds similar structures and randomly drawn compounds.
# Target: human ether-à-go-go-related gene (hERG) potassium channel (human, UniProt Q12809)
# Experiment: primary screen, population patch clamp on CHO cells stably expressing hERG; higher = less effect of the substance
# Sequence of human ether-à-go-go-related gene (hERG) potassium channel (Q12809 whole entry, looked up): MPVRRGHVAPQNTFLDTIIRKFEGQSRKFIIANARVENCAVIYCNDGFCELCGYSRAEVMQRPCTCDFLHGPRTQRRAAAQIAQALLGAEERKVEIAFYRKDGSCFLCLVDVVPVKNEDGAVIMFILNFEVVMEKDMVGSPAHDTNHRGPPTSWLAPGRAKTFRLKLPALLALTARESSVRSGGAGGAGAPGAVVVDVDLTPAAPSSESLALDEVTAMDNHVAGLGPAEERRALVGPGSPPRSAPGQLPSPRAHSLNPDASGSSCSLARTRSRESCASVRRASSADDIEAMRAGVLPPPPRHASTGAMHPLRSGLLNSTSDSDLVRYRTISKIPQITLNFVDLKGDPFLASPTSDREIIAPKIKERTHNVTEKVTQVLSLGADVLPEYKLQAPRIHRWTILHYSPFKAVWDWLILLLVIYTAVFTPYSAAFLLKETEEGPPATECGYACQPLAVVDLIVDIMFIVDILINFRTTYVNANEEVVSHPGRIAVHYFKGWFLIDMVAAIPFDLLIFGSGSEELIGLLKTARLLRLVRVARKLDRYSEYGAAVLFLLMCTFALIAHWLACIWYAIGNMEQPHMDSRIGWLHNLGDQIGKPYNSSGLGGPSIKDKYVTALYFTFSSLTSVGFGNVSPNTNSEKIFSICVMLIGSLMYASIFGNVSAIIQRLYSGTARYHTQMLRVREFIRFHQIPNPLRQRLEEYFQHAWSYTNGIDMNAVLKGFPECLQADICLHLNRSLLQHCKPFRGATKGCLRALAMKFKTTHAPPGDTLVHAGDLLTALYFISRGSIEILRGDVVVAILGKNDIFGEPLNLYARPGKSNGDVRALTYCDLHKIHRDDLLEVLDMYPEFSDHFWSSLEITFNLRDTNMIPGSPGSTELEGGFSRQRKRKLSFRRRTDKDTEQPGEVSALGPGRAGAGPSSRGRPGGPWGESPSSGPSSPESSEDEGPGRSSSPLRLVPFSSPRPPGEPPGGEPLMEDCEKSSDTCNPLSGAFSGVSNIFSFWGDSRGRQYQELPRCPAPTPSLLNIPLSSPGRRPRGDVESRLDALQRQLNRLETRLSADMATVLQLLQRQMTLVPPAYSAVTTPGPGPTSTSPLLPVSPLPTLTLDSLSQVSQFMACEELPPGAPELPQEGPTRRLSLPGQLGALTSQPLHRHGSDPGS
row,Structure (SMILES),"hERG current change (%, negative = inhibition) at 1uM [%]"
1,OC1(c2ccc(Cl)cc2)CCN(Cc2cn[nH]c2-c2ccc(F)cc2)CC1,-27.2
2,CCOCCCn1c(=N)c(C(N)=S)cc2c(=O)n3cccc(C)c3nc21,-85.5
3,CCCCNc1ccccc1C(=O)OCC(=O)Nc1ccc(S(N)(=O)=O)cc1,0.586
4,O=C(Nc1ccccn1)c1cc2ccccc2o1,9.79
5,COc1ccccc1CN1CCCC(C(=O)c2ccccc2SC)C1 (stereo not drawn),-27.3
6,O=c1[nH]nc(Cc2ccc(-c3cccc(Cl)c3)o2)c2ccccc12,6.53
7,Cc1[nH]c2ccccc2c1/C=C/c1nc2ccccc2c(=O)n1-c1ccc([N+](=O)[O-])cc1,-1.09
8,Cc1cc(N2CCC(C)CC2)nc(-n2nc(C)cc2C)n1,-9.09
9,CN1CCC(N(C)CC(O)c2ccccc2)CC1.O=C(O)C(=O)O (stereo not drawn),1.81
10,O=C(/C=C/c1ccccc1)NC(=S)Nc1ncccn1,14.1
11,Brc1ccccc1OCCCCN1CCCCC1,-1.28
12,Cn1c(=O)c2c(nc(SCCN3CCOCC3)n2Cc2ccccc2Cl)n(C)c1=O,-8.97
13,COc1ccc(OC)c(CN2CCN(Cc3cc(=O)oc4cc(O)ccc34)CC2)c1,-67
14,CCN(CC)c1ccc(CNc2nc3ccccc3n2CCN2CCCCC2)cc1,-18
15,Cc1cccc(-n2ncc3c(NC(C)C)ncnc32)c1,12.7
16,CCOc1ccccc1N1CCN(C(=O)c2cccc(S(=O)(=O)N3CCOCC3)c2)CC1,10.8
17,COc1cc(/C=C2/SC(=S)N(CC(=O)O)C2=O)ccc1OC(=O)c1ccco1,7.62
18,COc1ccc2c(c1OC)C(=O)OC2C1c2c(cc3c(c2OC)OCO3)CCN1C.Cl (stereo not drawn),9.06
19,Cc1ccc(C)c(NC(=O)Cn2nc(-c3ccccc3)nc2-c2ccccc2)c1,16.6
20,O=[N+]([O-])c1ccc(OCC(O)CN(C2CCCCC2)C2CCCCC2)cc1 (stereo not drawn),-80.4
21,CCC(=O)c1ccc(N2CCN(C(=O)c3ccc(F)cc3)CC2)c(F)c1,-10.2
22,O=C(Nc1ccccc1Cl)c1cc(S(=O)(=O)N2CCCCC2)ccc1N1CCOCC1,-5.21
23,O=Cc1ccc(-n2nncc2-c2ccc([N+](=O)[O-])cc2)cc1,-12.4
24,ON1C2CCCCC2N(O)C1c1c(F)c(F)c(F)c(F)c1F (stereo not drawn),17.7

row,Structure (SMILES),"hERG current change (%, negative = inhibition) at 1uM [%]"
1,COc1ccc(S(=O)(=O)N2CCCCCC2)cc1C(=O)N(C)Cc1ccccc1F,6.9
2,Cc1ccc(-n2c(SCC(=O)N/N=C/c3ccc(C)s3)nnc2-c2ccccc2)cc1,7.01
3,CC1CC(C)CN(C(=S)SCc2nc(N)nc(Nc3ccccc3)n2)C1 (stereo not drawn),7.72
4,CCOc1ccc(C(=O)N2CCN(c3ccccc3)CC2)cc1,-0.559
5,Cl.O=C(COc1ccc(Br)cc1CNCCc1ccccc1)NCc1ccccc1,-11.5
6,CCc1ccccc1NC(=O)Nc1c(C)n(C)n(-c2ccccc2)c1=O,-14.2
7,N=c1c(C(=O)NCCc2ccccc2)cc2c(=O)n3ccccc3nc2n1Cc1ccco1,-67.5
8,N=c1c(C(=O)NCc2ccccc2)cc2c(=O)n3ccccc3nc2n1Cc1ccco1,-75.5
9,COc1ccc(C(=O)C2CCCN(Cc3cccn3-c3ccccn3)C2)cc1F (stereo not drawn),-87.1
10,Cc1ccc(S(=O)(=O)N2CCN(C(=O)c3cccs3)CC2)cc1C,2.03
11,C[C@@H]1CC=C[C@H]2[C@H]1C(=O)N(Cc1ccccc1)[C@H]2c1ccc(-c2ccoc2)cc1F,17.9
12,CCOC(=O)N1CCC(NC(=O)C2CCCN(Cc3nc(-c4cccc(C)c4)oc3C)C2)CC1 (stereo not drawn),-24.2
13,Cc1ccc(C(=O)N/C(=C\c2cccs2)C(=O)N2CCOCC2)cc1C,1.26
14,O=C1N=C2SCCN2/C1=C\c1ccccc1Cl,5.64
15,COc1ccc(-c2cc3ccccc3n2CC(O)CN2CCC(C)CC2)cc1.O=C(O)C(=O)O (stereo not drawn),-49.8
16,Cc1ccc(S(=O)(=O)NCc2ccc(C(=O)NCCCN3CCC(Cc4ccccc4)CC3)cc2)cc1,-52.4
17,O=C(c1ccncc1)N1CCCC(N2CCN(c3ccc(F)cc3)CC2)C1 (stereo not drawn),-19.9
18,OCC1(Cc2ccccc2F)CCCN(CCc2ccccc2)C1 (stereo not drawn),-30.5
19,COc1ccc(C(=S)N2CCOCC2)cc1OC(=O)c1ccc([N+](=O)[O-])cc1[N+](=O)[O-],-63.1
20,CCN(CCCNC(=O)CCn1c(=S)[nH]c2cc3c(cc2c1=O)OCO3)c1cccc(C)c1,11.5
21,CN1CCc2c(sc3c2c(NCc2ccco2)nc2nnnn23)C1,-72.8
22,COc1ccc(CNC2CCN(Cc3ccccc3)CC2)cc1,-3.31
23,Cn1c([O-])c(Cc2cccc(Cl)c2Cl)c(=O)n(C)c1=O.[NH4+],17.5
24,O=C(CSc1nc2ccccc2c(=O)n1Cc1ccco1)N1CCCCCC1,-82.8
